From PubChem BioAssay (Tox21)
“And” between values parts separate entries of the source, which are not always exact repeats. Identical values can stand only once. Results filed as inconclusive are left out. A call without a number means that no potency is given here. The source holds several records for some structures; these can differ, active in one and inactive in another. The source made the active and inactive calls. Unless noted, calls come from the whole dose curve; as a rule, active = well fitted curve in the direction sought with a large enough effect in the repeat runs; inconclusive = weak or mixed curves; inactive = no such curve, though single readings can be large; an effect the other way counts as inactive or inconclusive.

What was measured:
[1] = qHTS assay to identify small molecule agonists of the progesterone receptor (PR) signaling pathway - cell viability counter screen (AID 1346799; calls by dose curve; note: nearly all actives have a fitted effect of over 45% in size)
Procedure, shortened: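 In parallel with the beta-lactamase readout, cytotoxicity toward PR-UAS-bla HEK293T cells was measured by CellTiter-Glo luminescence following 16 hr compound incubation in 2% charcoal-stripped FBS medium.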

[2] = qHTS assay to identify small molecule antagonists of the TGF-beta/Smad signaling pathway - cell viability counter screen (AID 1346824); note: nearly all actives have a fitted effect of over 50% in size
Procedure, shortened: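 SBE-bla HEK 293T cells, incubated overnight, then compound plus 0.25 ng/mL TGF-beta1 (stock added) for 5 hr at 37 C. Viability was read in the same wells by CellTiter-Glo luminescence after 30 min at room temperature.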

[3] = qHTS assay to identify small molecule agonists of the TGF-beta/Smad signaling pathway - cell viability counter screen (AID 1346829); note: top concentration of the series differs between compounds; nearly all actives have a fitted effect of over 45% in size
Procedure, shortened: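 Luminescence from CellTiter-Glo, read after a 30 min room-temperature incubation, gives cell viability of SBE-bla HEK 293T cells treated 5 hr with compounds at 37 C.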

[4] = qHTS assay to identify small molecule agonists of the TGF-beta/Smad signaling pathway (AID 1346859; active = well fitted activation curve with a large enough effect in the signal ratio in the repeat runs, not every such curve was filed as active; the % refers to the signal ratio; note: series mostly up to about 77 µM)
Procedure, shortened: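 After overnight seeding, SBE-bla HEK 293T cells are dosed with compounds in DMSO and kept 5 hr at 37 C, 5% CO2. LiveBLAzer-type FRET substrate is then applied for 2 hr at room temperature.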

[5] = Human pregnane X receptor (PXR) small molecule agonists, qHTS cell viability counter screen (AID 1346977); note: nearly all actives have a fitted effect of over 50% in size; note: potency is the fitted concentration of half-maximal effect
Procedure, shortened: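 Viability counter screen: CellTiter-Fluor signal in PXR-Luc HepG2 cells, 24hr compound exposure, 37C, 5% CO2.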

[6] = Caspase-3/7 induction in HepG2 cells by small molecules, qHTS assay (AID 1346978); note: nearly all actives have a fitted effect of over 15% in size
Procedure, shortened: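 Wild-type HepG2 cells, 2,000/well, settled 5 hr at 37 C and 5% CO2, then compound-treated for 17 hr; caspase-3/7 activity read by luminescent Caspase-Glo 3/7 after 30 min at room temperature.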

[7] = Caspase-3/7 induction in CHO-K1 cells by small molecules, qHTS cell viability counter screen (AID 1346979); note: nearly all actives have a fitted effect of over 35% in size; note: potency is the fitted concentration of half-maximal effect
Procedure, shortened: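 Viability readout by fluorescence (CellTiter-Fluor) on wild-type CHO-K1 cells exposed for 16hr at 37C and 5% CO2 to compounds delivered in DMSO; reagent incubated 1hr before reading.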

[8] = Caspase-3/7 induction in HepG2 cells by small molecules, qHTS cell viability counter screen (AID 1346981); note: nearly all actives have a fitted effect of over 30% in size; note: potency is the fitted concentration of half-maximal effect
Procedure, shortened: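 Viability determined by CellTiter-Fluor fluorescence in HepG2 wells also used for the luminescent Caspase-Glo 3/7 read. Compounds were present for 16 hr at 37 C, 5% CO2 before reagent addition.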

[9] = target: Nuclear receptor subfamily 1 group I member 2 (Homo sapiens) (UniProt O75469); assay: Human pregnane X receptor (PXR) small molecule agonists, qHTS assay (AID 1346982); note: nearly all actives have a fitted effect of over 35% in size; note: potency is the fitted concentration of half-maximal effect
Procedure, shortened: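 Compound-induced hPXR transactivation of a CYP3A4 luciferase reporter was scored in HepG2 PXR-Luc cells over 24 hr at 37 C, 5% CO2, by luminescence.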

[10] = target: Acetylcholinesterase (Homo sapiens) (UniProt P22303); assay: Acetylcholinesterase (AChE) small molecule antagonists: colormetric cell-based qHTS assay (AID 1347395; calls by dose curve; note: nearly all actives have a fitted effect of over 30% in size; note: potency is the fitted concentration of half-maximal effect)
Procedure, shortened: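 Homogeneous whole-cell format. SH-SY5Y cells seeded overnight, dosed with compound (30 min, 37 C, 5% CO2), then given DTNB/acetylthiocholine cocktail for 90 min at 37 C; colorimetric signal.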

[11] = target: Acetylcholinesterase (Homo sapiens) (UniProt P22303); assay: Acetylcholinesterase (AChE) small molecule antagonists: enzyme-based qHTS assay (AID 1347397; calls by dose curve; note: nearly all actives have a fitted effect of over 55% in size; note: potency is the fitted concentration of half-maximal effect); conditions: Potency: AChE enzyme activity inhibition
Procedure, shortened: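 Enzyme inhibition was scored from DTNB-detected thiocholine formed by recombinant human AChE acting on acetylthiocholine. The 30 min compound preincubation and 10 min substrate reaction were both run at room temperature, with DMSO as vehicle control.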

[12] = target: Acetylcholinesterase (Homo sapiens) (UniProt P22303); assay: Acetylcholinesterase (AChE) small molecule antagonists: fluorescence cell-based qHTS assay (AID 1347398; calls by dose curve; note: nearly all actives have a fitted effect of over 50% in size; note: potency is the fitted concentration of half-maximal effect); conditions: Potency: AChE activity
Procedure, shortened: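 Endogenous acetylcholinesterase of SH-SY5Y neuroblastoma cells is measured in situ. After overnight attachment and 30 min compound exposure, cells receive acetylthiocholine and Thiolite Green; fluorescence is read after 40 min at room temperature.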

[13] = target: Acetylcholinesterase (Homo sapiens) (UniProt P22303); assay: Acetylcholinesterase (AChE) small molecule antagonists: enzyme-based qHTS assay with human liver microsomes (AID 1347399; calls by dose curve; note: nearly all actives have a fitted effect of over 60% in size; note: potency is the fitted concentration of half-maximal effect); conditions: Potency: qHTS inhibition
Procedure, shortened: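 Recombinant human AChE (50 mU/mL in the enzyme mix) and human liver microsomes (0.25 mg/mL final) were preincubated with compound and NADPH (0.25 mg/mL final) for 30 min at 37 C. Acetylthiocholine/DTNB was then added; thiocholine was read colorimetrically after 10 min at room temperature.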

[14] = target: Thyrotropin-releasing hormone receptor (Homo sapiens) (UniProt P34981); assay: qHTS assay to identify small molecule antagonists of the thyrotropin-releasing hormone receptor (TRHR) signaling pathway (AID 1346877; active = well fitted inhibition curve with a large enough effect in the repeat runs, not every such curve was filed as active; note: series mostly up to about 51 µM)
Procedure, shortened: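 Following an 18 h incubation at 37 °C and a 2 h calcium dye load, TRHR-HEK293 cells were exposed to compound (5 min, room temperature) and challenged with TRH, 1 nM final.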

[15] = target: Thyrotropin-releasing hormone receptor (Homo sapiens) (UniProt P34981); assay: qHTS assay to identify small molecule agonists of the thyrotropin-releasing hormone receptor (TRHR) signaling pathway (AID 1346891; calls by dose curve;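 note: HEK293 cells expressing TRHR with calcium dye readout; series mostly up to about 58 µM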)
Procedure, shortened: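 Compounds were tested as agonists at 15 concentrations, in triplicate, on TRHR-Hek293 cells; calcium-sensitive dye fluorescence was recorded for 3 min following addition.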

[16] = target: Cytochrome P450 2D6 (Homo sapiens) (UniProt P10635); assay: Cytochrome P450 Family 2 Subfamily D Member 6 (CYP2D6) small molecule antagonists: luciferase reporter qHTS assay (AID 1671196); note: series mostly up to about 120 µM; nearly all actives have a fitted effect of over 50% in size
Procedure, shortened: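 Each well received CYP2D6 with its proluciferin substrate and chemical, sat 10 min, then got NADPH regeneration solution for 1 h at room temperature. Luminescence in RLU served as the activity measure.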

[17] = Caspase-3/7 induction in CHO-K1 cells by small molecules, qHTS assay (AID 1346980); note: nearly all actives have a fitted effect of over 15% in size
Procedure, shortened: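 Wild-type CHO-K1 cells exposed to compounds for 17hr at 37 C, 5% CO2. Caspase-3/7 activity then measured by Caspase-Glo 3/7 luminescence after 30min at room temperature.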

[18] = target: Nuclear receptor subfamily 1 group I member 2 (Rattus norvegicus) (UniProt Q9R1A7); assay: Rat pregnane X receptor (rPXR) activation by small molecules, qHTS assay (AID 1346983); conditions: rPXR luciferase reporter cells, One-Glo luminescence, 24 h; stronger effect = higher value; note: nearly all actives have a fitted effect of over 20% in size
Procedure, shortened: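 Cell-based rPXR activation assay: rPXR cells, 2,000 per well, rested 5hr at 37 C, then exposed to compounds in DMSO for 24 hr at 37 C. Luciferase activity read by One-Glo luminescence after 30 min at room temperature.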

[19] = target: Nuclear receptor subfamily 1 group I member 2 (Homo sapiens) (UniProt O75469); assay: CYP3A4 induction through human pregnane X receptor (PXR) by small molecules, qHTS assay (AID 1346984); note: nearly all actives have a fitted effect of over 40% in size
Procedure, shortened: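 Readings come from a luciferase reporter: DPX-2 cells, which are HepG2 cotransfected with PXR and a CYP3A4-promoter construct, were exposed to test compounds for 24 h at 37C before One-Glo detection.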

[20] = target: Nuclear receptor subfamily 1 group I member 2 (Homo sapiens) (UniProt O75469); assay: Human pregnane X receptor (PXR) activation by small molecules, qHTS assay (AID 1346985); note: nearly all actives have a fitted effect of over 40% in size
Procedure, shortened: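 DPX-2 cells (HepG2 co-transfected with a PXR response element and a CYP3A4-promoter luciferase construct) were seeded at 2,000 per well, rested 5 hr at 37C, then exposed to DMSO-dissolved compounds for 24 hr. Activation was read as luciferase luminescence.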

Sequence of Nuclear receptor subfamily 1 group I member 2 (Homo sapiens) (O75469 whole entry, looked up): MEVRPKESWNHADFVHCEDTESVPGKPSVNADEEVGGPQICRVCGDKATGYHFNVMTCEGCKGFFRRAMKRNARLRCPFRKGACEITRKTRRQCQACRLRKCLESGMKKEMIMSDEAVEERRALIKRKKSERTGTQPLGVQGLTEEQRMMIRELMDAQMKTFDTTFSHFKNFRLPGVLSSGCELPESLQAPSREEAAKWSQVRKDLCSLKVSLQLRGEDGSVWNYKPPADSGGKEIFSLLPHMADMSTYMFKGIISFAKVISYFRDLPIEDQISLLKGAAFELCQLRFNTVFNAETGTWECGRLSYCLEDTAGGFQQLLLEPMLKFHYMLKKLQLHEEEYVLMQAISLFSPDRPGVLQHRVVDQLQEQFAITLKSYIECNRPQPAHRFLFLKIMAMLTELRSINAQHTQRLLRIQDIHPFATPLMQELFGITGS
Sequence of Cytochrome P450 2D6 (Homo sapiens) (P10635 whole entry, looked up): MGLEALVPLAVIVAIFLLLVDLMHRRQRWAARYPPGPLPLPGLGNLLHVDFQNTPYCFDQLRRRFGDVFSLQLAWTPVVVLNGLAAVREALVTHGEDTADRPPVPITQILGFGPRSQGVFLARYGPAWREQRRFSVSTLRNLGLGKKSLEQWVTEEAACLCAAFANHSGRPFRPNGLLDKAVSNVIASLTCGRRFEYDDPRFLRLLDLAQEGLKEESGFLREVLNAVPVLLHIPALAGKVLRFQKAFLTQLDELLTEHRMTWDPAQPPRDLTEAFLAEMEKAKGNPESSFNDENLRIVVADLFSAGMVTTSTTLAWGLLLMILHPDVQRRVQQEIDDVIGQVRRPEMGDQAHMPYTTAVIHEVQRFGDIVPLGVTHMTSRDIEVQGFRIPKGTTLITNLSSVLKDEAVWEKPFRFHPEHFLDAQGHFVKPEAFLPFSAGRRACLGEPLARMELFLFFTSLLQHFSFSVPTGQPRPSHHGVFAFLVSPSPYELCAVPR
Sequence of Acetylcholinesterase (Homo sapiens) (P22303 whole entry, looked up): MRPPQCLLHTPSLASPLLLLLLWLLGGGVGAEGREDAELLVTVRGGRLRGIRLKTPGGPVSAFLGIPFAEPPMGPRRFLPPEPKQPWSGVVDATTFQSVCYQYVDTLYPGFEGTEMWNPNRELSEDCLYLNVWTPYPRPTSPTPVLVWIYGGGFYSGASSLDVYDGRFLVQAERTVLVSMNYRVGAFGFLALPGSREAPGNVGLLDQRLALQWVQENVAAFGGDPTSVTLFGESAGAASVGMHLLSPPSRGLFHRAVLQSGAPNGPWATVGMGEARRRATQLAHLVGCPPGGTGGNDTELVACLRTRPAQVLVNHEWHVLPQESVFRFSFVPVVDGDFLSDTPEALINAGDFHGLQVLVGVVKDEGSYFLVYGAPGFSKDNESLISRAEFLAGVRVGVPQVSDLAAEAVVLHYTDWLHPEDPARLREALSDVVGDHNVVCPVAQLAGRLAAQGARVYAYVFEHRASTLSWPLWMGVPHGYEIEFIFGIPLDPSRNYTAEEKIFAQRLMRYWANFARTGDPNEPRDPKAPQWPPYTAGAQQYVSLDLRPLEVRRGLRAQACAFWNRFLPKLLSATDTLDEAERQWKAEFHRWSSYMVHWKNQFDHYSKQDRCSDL
Sequence of Thyrotropin-releasing hormone receptor (Homo sapiens) (P34981 whole entry, looked up): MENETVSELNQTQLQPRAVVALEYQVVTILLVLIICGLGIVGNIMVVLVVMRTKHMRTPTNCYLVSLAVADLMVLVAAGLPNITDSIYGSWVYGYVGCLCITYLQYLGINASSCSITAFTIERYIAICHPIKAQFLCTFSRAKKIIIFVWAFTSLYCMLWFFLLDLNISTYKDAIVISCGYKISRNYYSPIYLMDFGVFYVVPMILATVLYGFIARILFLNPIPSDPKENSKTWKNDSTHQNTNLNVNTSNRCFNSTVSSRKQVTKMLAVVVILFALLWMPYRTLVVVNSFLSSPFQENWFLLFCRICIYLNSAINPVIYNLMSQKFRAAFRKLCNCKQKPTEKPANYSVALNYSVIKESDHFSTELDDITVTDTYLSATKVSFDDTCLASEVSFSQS
Sequence of Nuclear receptor subfamily 1 group I member 2 (Rattus norvegicus) (Q9R1A7 whole entry, looked up): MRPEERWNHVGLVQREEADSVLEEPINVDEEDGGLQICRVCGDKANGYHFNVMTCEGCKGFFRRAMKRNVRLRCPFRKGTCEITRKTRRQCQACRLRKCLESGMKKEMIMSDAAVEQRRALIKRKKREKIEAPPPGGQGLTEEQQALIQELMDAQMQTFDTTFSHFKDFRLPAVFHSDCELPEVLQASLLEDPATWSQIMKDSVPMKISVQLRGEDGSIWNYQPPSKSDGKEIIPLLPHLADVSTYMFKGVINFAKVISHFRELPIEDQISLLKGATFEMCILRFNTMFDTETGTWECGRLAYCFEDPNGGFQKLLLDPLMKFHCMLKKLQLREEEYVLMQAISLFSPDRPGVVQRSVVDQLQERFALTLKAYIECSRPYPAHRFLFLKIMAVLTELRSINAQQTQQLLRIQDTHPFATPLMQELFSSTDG

With `CC(C)(C)OOC(=O)c1ccccc1` the Potency [1] was “inactive”, the Potency [2] was “inactive” and the outcome [3] was “inactive”. The Potency [4] was “inactive”, the Potency [5] was “inactive” and the outcome [6] was “inactive”. The Potency [7] was “inactive”, the Potency [8] was “inactive” and the Potency [9] was “inactive”. For the same compound, the Potency [10] was “inactive”, the Potency [11] was “inactive” and the Potency [12] was “inactive”. The Potency [13] was “inactive”.

With `CNC(=O)Oc1ccccc1OC(C)C` the Potency [1] was “inactive”, the Potency [2] was “inactive” and the outcome [3] was “inactive”. The Potency [4] was “inactive”, the outcome [14] was “inactive” and the Potency [15] was “inactive”. For the same compound, the outcome [6] was “inactive”, the Potency [7] was “inactive” and the Potency [8] was “inactive”. For the same compound, the Potency [9] was “inactive”, the Potency [10] was 2 µM (active) and 2.24 µM (active) and the Potency [11] was 3.18 µM (active) and 3.17 µM (active). The Potency [12] was 798 nM (active) and 1.59 µM (active), the Potency [13] was 22.5 µM (active) and 22.4 µM (active) and the Potency [16] was “inactive”.

In the case of `Cc1cc(-c2cc(C)c(N)c(C)c2)cc(C)c1N`, the Potency [1] is reported as “inactive”, the Potency [2] is reported as “inactive” and the outcome [3] is reported as “inactive”. For the same compound, the Potency [4] was “inactive”, the outcome [6] was “inactive” and the Potency [7] was “inactive”. For the same compound, the Potency [8] was “inactive”, the Potency [9] was 54.6 µM (active) and 26.8 µM (active) and the Potency [11] was “inactive”. The Potency [12] was “inactive” and the Potency [13] was “inactive”.

For `CCCN(CCC)c1c([N+](=O)[O-])cc(C(F)(F)F)cc1[N+](=O)[O-]`, the Potency [1] was “inactive”, the Potency [2] was “inactive” and the outcome [3] was “inactive”. The Potency [4] was “inactive”, the outcome [14] was “inactive” and the Potency [15] was “inactive”. The outcome [6] was “inactive”, the Potency [7] was “inactive” and the Potency [8] was “inactive”. The Potency [9] was 30.6 µM (active), the Potency [11] was “inactive” and the Potency [12] was “inactive”. The Potency [13] was “inactive”.

With `CC(C)(C)OOC(C)(C)C` the Potency [1] was “inactive”, the Potency [2] was “inactive” and the outcome [3] was “inactive”. For the same compound, the Potency [4] was “inactive”, the outcome [14] was “inactive” and the Potency [15] was “inactive”. The outcome [6] was “inactive”, the Potency [7] was “inactive” and the Potency [8] was “inactive”. For the same compound, the Potency [9] was “inactive”, the Potency [12] was “inactive” and the Potency [13] was “inactive”. For the same compound, the Potency [16] was “inactive”.

In the case of `OCCN(CCO)CCO`, the Potency [1] is reported as “inactive”, the Potency [2] is reported as “inactive” and the outcome [3] is reported as “inactive”. For the same compound, the Potency [4] was “inactive”, the Potency [5] was “inactive” and the outcome [6] was “inactive”. For the same compound, the Potency [7] was “inactive”, the outcome [17] was “inactive” and the Potency [8] was “inactive”. For the same compound, the Potency [9] was “inactive”, the Potency [11] was “inactive” and the Potency [12] was “inactive”. The Potency [13] was “inactive”.

With `O=c1ccc(=O)[nH][nH]1` the Potency [1] was “inactive”, the Potency [2] was “inactive” and the outcome [3] was “inactive”. The Potency [4] was “inactive”, the outcome [6] was “inactive” and the Potency [7] was “inactive”. For the same compound, the outcome [17] was “inactive”, the Potency [8] was “inactive” and the Potency [9] was “inactive”. The Potency [10] was “inactive”, the Potency [12] was “inactive” and the Potency [13] was “inactive”.

With `COCCl` the Potency [1] was “inactive”, the Potency [2] was “inactive” and the outcome [3] was “inactive”. For the same compound, the Potency [4] was “inactive”, the Potency [5] was 39.8 µM (active) and inactive and the outcome [6] was “inactive”. For the same compound, the Potency [7] was 20.1 µM (active) and inactive, the outcome [17] was “inactive” and the Potency [8] was 35.7 µM (active) and inactive. For the same compound, the Potency [9] was 56.6 µM (active) and inactive, the Potency [10] was “inactive” and the Potency [11] was “inactive”. For the same compound, the Potency [12] was “inactive” and the Potency [13] was “inactive”.

For `O=c1n(Cl)c(=O)n(Cl)c(=O)n1Cl`, the Potency [1] was “inactive”, the outcome [3] was “inactive” and the Potency [4] was “inactive”. The outcome [14] was “inactive”, the Potency [15] was “inactive” and the Potency [5] was “inactive”. The outcome [6] was “inactive”, the Potency [7] was “inactive” and the outcome [17] was “inactive”. The Potency [8] was “inactive”, the Potency [9] was “inactive” and the max activation [18] was 0.0046% (inactive). For the same compound, the outcome [19] was “inactive”, the Potency [20] was “inactive” and the Potency [10] was “inactive”. For the same compound, the Potency [11] was “inactive”, the Potency [12] was “inactive” and the Potency [13] was “inactive”. For the same compound, the Potency [16] was “inactive”.
